Reference: PMC10726135, “HNF4α isoforms regulate the circadian balance between carbohydrate and lipid metabolism in the liver”
In all, about 18,000 sequences were measured (“log2 normalized intensity”: median about 0.36, highest 2% from about 7.3 on). This is one part of a sample in which the highest values are shown more often than they occur.

target: T1, HNF4alpha8 (COS-7 nuclear extract) (Homo sapiens, UniProt P41235-5 1-452); assay: protein-binding microarray; COS-7 nuclear extract on double-stranded Agilent 4x180k PBM; binding buffer, salt, pH and temperature not given in the material; high values mean tight binding; details: chain copies: 2; label: 3' end of strand 1 on the slide; dsDNA, one strand shown
T1 sequence: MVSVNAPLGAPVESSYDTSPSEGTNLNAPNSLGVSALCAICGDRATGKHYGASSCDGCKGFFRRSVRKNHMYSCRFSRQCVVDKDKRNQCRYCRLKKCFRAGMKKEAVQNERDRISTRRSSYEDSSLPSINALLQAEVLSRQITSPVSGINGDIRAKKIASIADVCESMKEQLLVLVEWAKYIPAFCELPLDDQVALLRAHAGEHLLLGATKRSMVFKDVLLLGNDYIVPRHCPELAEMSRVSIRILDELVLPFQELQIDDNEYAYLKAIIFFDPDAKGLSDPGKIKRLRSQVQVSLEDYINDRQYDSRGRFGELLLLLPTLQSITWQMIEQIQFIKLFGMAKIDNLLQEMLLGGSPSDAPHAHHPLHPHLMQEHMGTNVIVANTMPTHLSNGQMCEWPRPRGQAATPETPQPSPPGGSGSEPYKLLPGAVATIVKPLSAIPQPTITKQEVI
How it was run: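 Binding signal was defined as the normalized, background-corrected gProcessedSignal reported by Agilent software. It came from nuclear extracts of COS-7 cells transiently transfected with a human HNF4α isoform expression vector, applied to a custom Agilent SurePrint G3 4x180k array. That array held ~44,000 test sequences in quadruplicate as double-stranded ~60-nt oligonucleotides, and bound HNF4α was imaged at 2-µm resolution on an Agilent G2565CA scanner.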

Sequence	binding signal [log2 normalized intensity]
AGATAGTGACGGAGGTGACCTTTGGTTGTCGCCTAGGGAGATTAGAGTATCGGTCGA	6.24
CTCCACTTGGGTATCAGATAGTCCAATGTCGCCTAGGGAGATTAGAGTATCGGTCGA	2.52
TCCACAGTCAAGGCCAAAGGTTAAAAATAAGCCTAGGGAGATTAGAGTATCGGTCGA	4.8
CCATACCTCTTGCGTGTTATCTATGGAACAGCCTAGGGAGATTAGAGTATCGGTCGA	1.67
CTAAGAGATTTGAATATGTACATGGACTTTGCCTAGGGAGATTAGAGTATCGGTCGA	6.92
TAGACATAGGTTATAAACTTGTTTGGGATTGCCTAGGGAGATTAGAGTATCGGTCGA	0.308
CTAGCCCCGCCCAGATGTCTGGCTAAGACCGCCTAGGGAGATTAGAGTATCGGTCGA	3.43
GCAGGGGATGCCCTTTGACCTCTGCTTCCTGCCTAGGGAGATTAGAGTATCGGTCGA	8.67
CTTTGGACTTTCAAAAGTTAAGGTCAAGACGCCTAGGGAGATTAGAGTATCGGTCGA	2.78
GGCCAGATAAAGCAGGTTGTACCTTGACCCGCCTAGGGAGATTAGAGTATCGGTCGA	9.73
ATCAAGGATTTTTTCTTGGACTTTGGTCATGCCTAGGGAGATTAGAGTATCGGTCGA	8.58
TACTGAAAATGACCTTTGTTCCCTGCACTTGCCTAGGGAGATTAGAGTATCGGTCGA	7.89
AAACCTCCCCCAAACCAAAGAGAAATGGTGGCCTAGGGAGATTAGAGTATCGGTCGA	3.41
AAACAGACCTCTCTCTCCCCAGACAGCCACGCCTAGGGAGATTAGAGTATCGGTCGA	2.71
GCCCCTGGCTGGGCCCTGACCTCAAGTGACGCCTAGGGAGATTAGAGTATCGGTCGA	2.6
GTGACCTTTGACCTCTGGCCTTTGCAGTTAGCCTAGGGAGATTAGAGTATCGGTCGA	8.79
TAGGCATTGTCTTGAAAGATAAAGTGTCTCGCCTAGGGAGATTAGAGTATCGGTCGA	1.48
TTTTCTTGGACTTTGGTCATCCTTTACTTTGCCTAGGGAGATTAGAGTATCGGTCGA	6.91
CCCTCAGAGCTCAGATGAACTTTGCCTTAGGCCTAGGGAGATTAGAGTATCGGTCGA	6.28
TATTGAGAAGAAACCTTTGCCCAACAGGATGCCTAGGGAGATTAGAGTATCGGTCGA	2.13
GGCTCCCTGGGGTTAAAATGTTTACTGAAGGCCTAGGGAGATTAGAGTATCGGTCGA	0.937
AGTTTGCCACGGTCAGCAATGTGGACTTTGGCCTAGGGAGATTAGAGTATCGGTCGA	6.83

Sequence	binding signal [log2 normalized intensity]
CACATGCTATTATTTTCCATCAGTGGACTTGCCTAGGGAGATTAGAGTATCGGTCGA	3.95
TTAAGAACTGGAGTAAAGGTCACTCTTGCTGCCTAGGGAGATTAGAGTATCGGTCGA	3.94
GGGGAGGGCAGGGTCAGAACCTGCCCATGAGCCTAGGGAGATTAGAGTATCGGTCGA	0.0112
CTTTCTTTGTCTGTGTAGACTCATCTGGTGGCCTAGGGAGATTAGAGTATCGGTCGA	1.89
TCAGAAACAGGAATTCAAAGGTGCAAAGGTGCCTAGGGAGATTAGAGTATCGGTCGA	2.84
CTTCCCAGCTGCTGGTCAAAGGGCATTACTGCCTAGGGAGATTAGAGTATCGGTCGA	5.83
CCTCCTGTGGTAATAAGTTGGTGGACGCTGGCCTAGGGAGATTAGAGTATCGGTCGA	1.13
TTCCAGGCTTGTACCTTGACCTTCTCTGTTGCCTAGGGAGATTAGAGTATCGGTCGA	6.19
CTCACCAGTGGGCCCAGAGCACAACCTTTGGCCTAGGGAGATTAGAGTATCGGTCGA	1.42
GCATGGCTCAGTCCAAGTCCAAAGGTCTGAGCCTAGGGAGATTAGAGTATCGGTCGA	6.28
GGCAAGATTTTGTCCTGAGTTATTGGAAGAGCCTAGGGAGATTAGAGTATCGGTCGA	0.282
TGACTACCAGGTTCTGTACTTTGGAACCTGGCCTAGGGAGATTAGAGTATCGGTCGA	7.01
ATCCTGCAGTTCCTGATCTTTGACCTGGAGGCCTAGGGAGATTAGAGTATCGGTCGA	6.23
TACTGGGGATGGACTTTGGCCCTCAGCCCAGCCTAGGGAGATTAGAGTATCGGTCGA	9.48
CCCCCCAAGTTGAAGCCATCCTCCCACCTCGCCTAGGGAGATTAGAGTATCGGTCGA	5.73
AGGTACTGGTAGCCTGGGCCCCAGGGGACGGCCTAGGGAGATTAGAGTATCGGTCGA	-0.625
GGTGGGCTGCTCCCAGTGCCCTTTGAACTCGCCTAGGGAGATTAGAGTATCGGTCGA	8.91
GGTGAAGGGGTCACCTCGCTCCCCTCCTGTGCCTAGGGAGATTAGAGTATCGGTCGA	1.02
TTCTTCTGGTTCTGCAAGGCAACTGACCTTGCCTAGGGAGATTAGAGTATCGGTCGA	4.13
TTCCCTGAGTTTCCATTAACTGAACCTAGAGCCTAGGGAGATTAGAGTATCGGTCGA	1.69
GTGACTTGAAAGGGACTTAGAATCGAATTGGCCTAGGGAGATTAGAGTATCGGTCGA	-0.0805
